This is an account of results in ChEMBL document CHEMBL3433997, “St. Jude Leishmania screening dataset” (2016).

Common to all, as to type: functional
Test [1] has as its target Solute carrier family 2, facilitated glucose transporter member 1 (Homo sapiens) (UniProt P11166). As to the kind of experiment: ST_JUDE_LEISH: Cytotoxicity at 2uM final concentration against transgenic Leishmania Mexicana promastigotes LmGLUT1 that are glucose transport deficient and complemented with the human glucose transporter GLUT1. Activity is measured by DNA content using SYBR green in vitro.

The target of test [2] is Hexose transporter 1 (Plasmodium falciparum) (UniProt O97467). Put plainly: ST_JUDE_LEISH: Cytotoxicity at 2uM final concentration against transgenic Leishmania Mexicana promastigotes LmPfHT that are glucose transport deficient and complemented with the Plasmodium falciparum hexose transporter. Activity is measured by DNA content using SYBR green in vitro.
The target of test [3] is Glucose transporter (Leishmania mexicana) (UniProt O61059). Put plainly: ST_JUDE_LEISH: Cytotoxicity at 2uM final concentration against transgenic Leishmania Mexicana promastigotes LmGT2 that are glucose transport deficient and complemented with the L. Mexicana glucose transporter 2. Activity is measured by DNA content using SYBR green in vitro.

Solute carrier family 2, facilitated glucose transporter member 1 (Homo sapiens), sequence (P11166 whole entry): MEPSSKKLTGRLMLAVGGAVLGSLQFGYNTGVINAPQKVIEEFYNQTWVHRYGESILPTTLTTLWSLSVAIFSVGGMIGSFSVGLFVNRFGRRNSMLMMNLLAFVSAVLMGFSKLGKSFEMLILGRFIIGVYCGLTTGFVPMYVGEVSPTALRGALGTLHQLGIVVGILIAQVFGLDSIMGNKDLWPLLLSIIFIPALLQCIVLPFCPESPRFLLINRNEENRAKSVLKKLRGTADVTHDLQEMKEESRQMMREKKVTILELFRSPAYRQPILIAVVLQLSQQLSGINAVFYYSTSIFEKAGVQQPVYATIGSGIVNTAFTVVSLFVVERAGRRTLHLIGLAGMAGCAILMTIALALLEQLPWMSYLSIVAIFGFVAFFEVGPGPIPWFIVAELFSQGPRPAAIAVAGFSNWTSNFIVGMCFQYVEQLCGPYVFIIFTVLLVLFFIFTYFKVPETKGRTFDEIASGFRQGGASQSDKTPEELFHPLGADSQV

Consider `N#Cc1ccc(C(=O)Nc2ccc(-c3cccc(CN4CCCC4)c3)cc2)cc1`, for which the inhibition (in general, the drop in the measured response relative to a control, in per cent) in test [1] is 4.22%; in test [2], 1.49%; in test [3] it was -0.82%.
For `COc1ccc2nccc([C@@H](O)CN3CCC(NC(=O)c4[nH]c5ccccc5c4-c4ccccc4)CC3)c2c1`, the inhibition in test [1] worked out at 28.3%; in test [2], 49.7%; in test [3], 12.8%.
The matching figures for `CC(C)CCN1CCC(Oc2ccc(NC(=O)c3ccsc3)cc2Cl)CC1`: -0.7%, 1.67% and 1.45%.
The matching figures for `O=C(NNC(=O)c1ccc(CCN2CCC(c3nc(COCC(F)(F)F)c(-c4ccc(F)cc4)o3)CC2)cc1)Nc1ccc(Oc2ccccc2)cc1`: -0.99%, -0.56% and -0.09%.
Taken in the same sequence, the figures for `CC12CC3CC(C)(C1)CC(Nc1nc(N4CCOCC4)nc4ccccc14)(C3)C2` were 2.67%, 2.82% and -0.7%.
Take `CS(=O)(=O)c1cccc(-c2cnc3[nH]cc(-c4ccc(C(=O)O)cc4)c3c2)c1`: the inhibition is 1.01% in test [1], -0.81% in test [2] and 1.75% in test [3].
Taken in the same sequence, the figures for `CC(CN(C)C)C(=O)Nc1ccc(-c2ccc(-c3nc4ccccc4[nH]3)cc2)cc1` (stereo not drawn) were 3.03%, 3.01% and 5.36%.
The matching figures for `Cc1nc2sccn2c1C(=O)NCCc1ccccc1Cl`: 0.29%, 1.15% and 1.69%.
Taken in the same sequence, the figures for `Oc1ccc(-c2cncc(NCc3ccc(F)c(F)c3)c2)cc1` were 7.16%, 7.41% and 7.98%.
Turning to `Cc1noc(-c2ccc3c(c2)CCN(CCC2CCC(NC(=O)c4cc5ccccc5[nH]4)CC2)CC3)n1` (stereo not drawn), the values for the inhibition in test [1], in test [2] and in test [3] were 2.93%, 2.28% and 1.98%, respectively.
Taken in the same sequence, the figures for `N=C(NC1CC1)c1ccc2[nH]c(CCCCCc3nc4cc(C(=N)NC5CC5)ccc4[nH]3)nc2c1` were -1.14%, -0.68% and 1.61%.
`COc1ccc(S(=O)(=O)N2CCC3(CC2)OCC(=O)NC3c2ccc(Cl)c(Cl)c2)cc1` (stereo not drawn): the results for the inhibition in test [1], in test [2] and in test [3] were 2.93%, 1.47% and 0.92%, respectively.
The matching figures for `CCCC(=O)Nc1ccc(OCCCN(Cc2ccccc2C(F)(F)F)c2ccc(C#N)c(C(F)(F)F)c2)cc1`: 3.53%, 4.53% and 4.55%.
Taken in the same sequence, the figures for `COc1ccc(C(=O)NCc2ccc(N)nc2C)cc1Nc1ncc(-c2cccc(N(C)C)c2)cn1` were 0.19%, -1.36% and 1.76%.
In the case of `CCc1cn2c3c(cc(C(=O)N[C@@H](Cc4cccc(F)c4)[C@H](O)CNC4CC4)cc13)N(C)S(=O)(=O)CC2`, the inhibition in test [1] amounted to 2.18%; in test [2] it was 3.5%; in test [3], 4.48%.
The matching figures for `CN(C)c1ccc2nc(N)nc(N)c2c1Cl`: 3.29%, 3.16% and 3.5%.
The matching figures for `Cc1cc(OCCCn2ccnc2)ccc1-c1csc(/N=C(\N)NCc2ccccc2)n1`: 8.57%, 5.79% and 6.56%.
The matching figures for `Fc1cccc(Nc2nc(NCc3ccc(Cl)c(Cl)c3)nc(Nc3cccc(F)c3)n2)c1`: 11.7%, 13.6% and 7.17%.
For the compound `CC(C)CN(C)Cc1ccc(-c2ccc(-c3nc4ccccc4[nH]3)s2)cc1`, the inhibition in test [1] was -1.24%; in test [2] it was -0.64%; in test [3] it was -1.65%.
The matching figures for `CC(C)(C)OC(=O)Nc1cccc(-c2csc(NC(=N)N)n2)c1`: 0.85%, 0.42% and -0.52%.
The matching figures for `NCc1ccc(Nc2nccc(Nc3ccc(-c4ccccc4)cc3)n2)cc1`: 2.28%, 4.91% and 0.24%.
Take `CC(C)N1CCN(C(=O)c2ccc(CNCCCN3CCN(c4ccccc4C(F)(F)F)CC3)s2)CC1`: the values for the inhibition in test [1], in test [2] and in test [3] were -4.83%, 0.84% and 4.26%, respectively.
The matching figures for `CN(C)Cc1ccc(-c2cccc(NC(=O)c3cccc(Cl)c3)c2)cc1`: 2.44%, 1.66% and 1.39%.
The matching figures for `c1ccc(CNc2nc(NCCc3c[nH]cn3)nc(NCc3cccc4ccccc34)n2)cc1`: -1.52%, 0.21% and -0.28%.
With `Fc1cccc2sc(Nc3nc(-c4ccccn4)cs3)nc12`, the results for the inhibition in test [1], in test [2] and in test [3] were 1.42%, 0.63% and -5.6%, respectively.
Taken in the same sequence, the figures for `COc1ccc(-c2nc3cccnc3n2CC(=O)Nc2c(C)cc(C)cc2C)c(OC)c1` were -0.28%, -1.73% and 1.82%.
As for `O=C1CCCC1Sc1nc2ccccc2c(=O)n1-c1ccc(Cl)c(Cl)c1` (stereo not drawn), the inhibition in test [1] is 2.33%; in test [2], 1.97%; in test [3] it was -1.42%.
In the case of `COc1cccc(Cc2cnc3nc(N)nc(N)c3c2C)c1`, the inhibition was found to be 2.99% in test [1], 1.68% in test [2] and 3.44% in test [3].
As for `Cc1cc(CNCCCCCCNCc2cccc([N+](=O)[O-])c2)ccc1O`, the inhibition in test [1] worked out at 10.5%; in test [2], 9.56%; in test [3], 9.64%.
As to `O=C(CC1CCCC1)N(Cc1ccc(-c2ccc(CNC3Cc4ccccc4C3)cc2)cc1)CC1CCCCN1` (stereo not drawn), the inhibition in test [1] is 38.3%; in test [2], 4.62%; in test [3] it was 2.06%.
The matching figures for `CCOc1ccc(C(C)NC(=O)c2cc(Cl)ccc2OC)cc1OCC` (stereo not drawn): -0.81%, 0.16% and -2.78%.
Taken in the same sequence, the figures for `CC[C@H](C)CNC(=O)c1cncc(-c2cccc(CN3CCC(N4CCCC4)CC3)c2)c1` were -3.12%, 2.1% and -0.34%.
For `Cc1cc(N/N=C/c2cccc([N+](=O)[O-])c2)c2cc(F)ccc2n1`, the inhibition in test [1] came out at 2.55%; in test [2] it was 1.82%; in test [3], 0.14%.
`Cc1[nH]c(C)c(-c2ccc(CCc3ccc(C(F)(F)F)cc3)nc2)c(=O)c1Cl`: the inhibition came out at 2.59% in test [1], 3.29% in test [2] and 0.56% in test [3].
On to `CS(=O)(=O)c1cccc(-c2cnc3[nH]cc(-c4ccc(CCC(=O)O)cc4)c3c2)c1`, for which the inhibition in test [1] was determined as 0.77%; in test [2], 1.38%; in test [3] it was 0.31%.
Take `COc1ccc(-c2cc(C(=O)N3CCc4ccccc43)c3ccccc3n2)cc1OC`: the inhibition in test [1] was -0.76%; in test [2], 1.24%; in test [3] it was -0.93%.
